Assay results: PubChem BioAssay

Experiment: binders of probe aHhip on microarray, primary screen, stem cell growth factor project, biochemical, small-molecule microarray, fluorescence 635/667 (AID 1087);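 note: score merges spot fluorescence at 667nm with spot signal to noise ratio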
Conditions: higher = more signal

SMILES | composite z-score
COCC(=C=CC[C@H](O)c1ccccc1OCCO)C[C@H](O)c1cc(Cl)cc(Cl)c1O | -0.0994
C=CCC(OC(C)=O)[C@@H]1[C@@H](N(Cc2ccc(-c3ccccc3)cc2)C(=O)Cc2ccc(F)cc2)c2cc(OCCCO)ccc2N1C(=O)c1ccc(-c2ccccc2)cc1 (stereo not given in full) | -0.0994
COCCOC(=O)N1C(=O)[C@@]2(c3cc(C#CC4=CCCCC4)ccc31)[C@H](c1ccc(O)cc1)N1[C@H](c3ccccc3)[C@H](c3ccccc3)OC(=O)[C@H]1[C@@H]2C(N)=O | 0.154
O=C1O[C@H](c2ccccc2)[C@H](c2ccccc2)N2[C@H]1[C@@H](C(=O)O)[C@]1(C(=O)Nc3ccc(C#CCCO)cc31)[C@H]2c1ccc(O)cc1 | 0.437
O=C(NCc1ccccc1)[C@@]1(Cc2ccccc2)N=C(c2ccc(OCCCO)cc2)O[C@H]1c1ccccc1 | -0.201
CCOC(=O)C[C@H]1[C@H](OC(=O)c2cc3ccccc3oc2=O)[C@@H](NC(=O)Cc2ccc(OC)cc2)c2cc(OCCCO)ccc2N1C(=O)c1ccccc1 | -0.199
COc1ccc([Si](C)(C)[C@H]2[C@H](CCO)O[C@@]3(C(=O)N(C)c4c(Br)cc(C)cc43)[C@@H]2C)cc1 | -0.196
CN(C)C(=O)[C@@]1(Cc2ccccc2)N=C(c2ccc(OCCCO)cc2)O[C@H]1c1ccccc1N=[N+]=[N-] | -0.353
CC(=O)NCCCC[C@@H]1NC(=O)[C@@H]2C[C@H](C(=O)NCCCCCCNC(=O)CS)[C@H](c3cccc(OCCO)c3)N2C1=O | -0.299
CN(C)CCCNC(=O)[C@@]1(C)c2ccccc2C(=O)N(Cc2cc(F)cc(C(F)(F)F)c2)[C@H]1c1ccc(CO)cc1 | -0.132
O=C1C[C@]2(c3ccc([N+](=O)[O-])cc3)C(=O)N(CCN3CCOCC3)c3cc(CO)ccc3[C@H]2N1C1CCCCC1 | -0.121
COC(=O)C=C(CC(O)c1cccc(Cl)c1)OC (stereo not given) | -0.0879
COc1ccc(CCN2C(=O)[C@@]3(c4ccc([N+](=O)[O-])cc4)CC(=O)N(C4CCCCC4)[C@@H]3c3ccc(CO)cc32)cc1 | -0.0994
O=C1C2C=CC(C(O)C(c3ccccc3)c3ccccc3)N(n3cnnc3)C2C(=O)N1Cc1ccccc1 (stereo not given) | 0.446
O=C1c2ccccc2[C@@]2(Cc3ccccc3N(CCN3CCOCC3)C2=O)[C@H](c2ccc(CO)cc2)N1Cc1ccccc1 | -0.0618
CC(C)(C)OC(=O)CC[C@]1(C(=O)NCC(O)CO)COC(c2ccc(OCCCO)cc2)=N1 (stereo not given in full) | -0.0645
CN1C(=O)[C@]2(Cc3ccccc3)N=C(c3ccc(OCCCO)cc3)O[C@@H]2c2ccccc21 | 0.12
O=C1OCCC/C=C\[C@H]2OC34C=CCN(Cn5nnc6ccccc65)C(=O)[C@H]3N(CCO)C(=O)[C@@H]4C12 (stereo not given in full) | 0.382

SMILES | composite z-score
CC(C)C(=C=CC[C@@H](O)c1ccccc1OCCO)CCO | -0.214
N#Cc1ccc(NN2C(C(O)c3c(F)cccc3Cl)C=CC3C(=O)N(c4ccccc4)C(=O)C32)cc1 (stereo not given) | 0.0053
COC(=O)[C@@]1(Cc2ccccc2)[C@H]2c3cc(C(=O)N4CCCC4)n(Cc4cccc5ccccc45)c3C[C@H]2CN1C(=O)c1ccccc1 | 0.869
COCC(=C=CC[C@@H](O)c1ccccc1OCCO)C[C@@H](O)c1cc(Cl)cc(Cl)c1O | 0.164
C=CCOC(=O)[C@@H]1[C@H]2C(=O)O[C@H](c3ccccc3)[C@H](c3ccccc3)N2[C@H](c2ccc(OCCOC(=O)[C@@H]3C[C@@H]4C(=O)N[C@@H](Cc5ccccc5)C(=O)N4[C@@H]3c3ccc(O)cc3)cc2)[C@@]12C(=O)Nc1ccc(I)cc12 | 0.238
C[C@@H]1ON(c2cccc(C(=O)OC(C)(C)C)c2)[C@H](c2ccc(Br)cc2)[C@H]1C(=O)N1C(=O)OC[C@H]1Cc1ccccc1 | 0.245
O=C1OCCC=C[C@H]2OC34C=CCN(CCN5CCOCC5)C(=O)[C@H]3N(CCCCCCO)C(=O)[C@@H]4C12 (stereo not given in full) | -0.169
C=CC[C@@]1(C(N)=O)N=C(c2ccc(OCCCO)cc2)O[C@@H]1c1ccccc1CN=[N+]=[N-] | 0.0053
C=CCOC(=O)[C@H]1[C@@H]2C(=O)O[C@@H](c3ccccc3)[C@@H](c3ccccc3)N2[C@@H](c2ccc(OCCOC(=O)[C@H]3C[C@H]4C(=O)N[C@@H](CC(C)C)C(=O)N4[C@H]3c3ccc(O)cc3)cc2)[C@]12C(=O)Nc1ccc(I)cc12 | -0.263
CCCCN1CC=CC23O[C@@H]4/C=C\CCC(C)OC(=O)C4[C@H]2C(=O)N(CCCCCO)[C@@H]3C1=O (stereo not given in full) | -0.0994
COc1ccc(C(O)C2C=CC3C(=O)NC(=O)C3N2Nc2ccccn2)c2ccccc12 (stereo not given) | -0.0994
C=C(COC)/C(=C/C[C@H](OC(=O)c1ccncc1)c1ccc(OCCO)cc1)c1cnc2ccccc2c1 | 0.12
C=C(C)C1C(=C)CN([C@H](CO)c2ccccc2)C1=O (stereo not given in full) | -0.0296
C=CCC(OC(C)=O)[C@@H]1[C@@H](N(Cc2ccc(-c3cccc(C(F)(F)F)c3)o2)C(=O)Cc2ccc(F)cc2)c2cc(OCCCO)ccc2N1C(=O)Cc1ccc(OC)cc1 (stereo not given in full) | -0.164
CC(C)c1ccc(NN2C(C(O)c3cc(C(F)(F)F)cc(C(F)(F)F)c3)C=CC3C(=O)N(c4ccccc4)C(=O)C32)cc1 (stereo not given) | 0.213
COc1ccc([Si](C)(C)[C@H]2[C@H](CCn3cc([C@H](O)c4ccccc4)nn3)O[C@@]3(C(=O)N(Cc4cccc(N5CCOC5=O)c4)c4ccccc43)[C@@H]2C)cc1 | 0.155
Cc1ccc(S[C@]2(C(=O)NCC(C)C)CC(=O)N(Cc3cc(C(F)(F)F)cc(C(F)(F)F)c3)[C@@H]2c2ccc(CO)cc2I)cc1 | -0.216
